Measurements published in PubChem BioAssay (NCATS).
Inconclusive results are not listed. Activity calls are given as the source filed them. Calls come from the whole dose curve; as a rule, active = well fitted inhibition curve with a large enough effect; inconclusive = small, poorly fitted or top-dose-only effect; inactive = flat fitted curve, though single readings scatter.

These molecules were tested against Calcium and integrin-binding protein 1 (Homo sapiens) (UniProt Q99828) (assay: Primary qHTS for Identification of Calcium Integrin Binding Protein 1 (CIB1) Competitor (AID 1508620; note: top concentration of the series differs between compounds)). Conditions: CIB1-GST / FITC-alphaIIb peptide fluorescence polarization; series mostly up to 57.7 µM.
Chain of Calcium and integrin-binding protein 1 (Homo sapiens) (Q99828 whole entry, looked up): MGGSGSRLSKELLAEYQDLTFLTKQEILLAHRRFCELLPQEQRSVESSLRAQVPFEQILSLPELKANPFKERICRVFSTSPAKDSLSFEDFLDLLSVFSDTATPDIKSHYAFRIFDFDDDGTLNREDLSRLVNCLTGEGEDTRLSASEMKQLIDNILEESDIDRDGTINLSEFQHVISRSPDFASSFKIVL
Method in brief: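 Fluorescence polarization competition: GST-tagged CIB1 (1 uM final) preincubated with compound 15 min at room temperature, then FITC-labelled alphaIIb peptide (100 nM final) added. After 15 min at room temperature, polarization read at Ex 480/Em 540.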
`Nc1nccc(Oc2ccc(NC(=O)c3c[nH]cc(-c4ccc(F)cc4)c3=O)cc2F)c1Cl` was tested, and the outcome was “inactive”.
With `CC1(C)CCC(c2ccc(Cl)cc2)=C(CN2CCN(c3ccc(C(=O)NS(=O)(=O)c4ccc(N[C@H](CCN5CCOCC5)CSc5ccccc5)c(S(=O)(=O)C(F)(F)F)c4)cc3)CC2)C1` the outcome was “inactive”.
In the case of `Cc1cn(-c2cc(NC(=O)c3ccc(C)c(Nc4nccc(-c5cccnc5)n4)c3)cc(C(F)(F)F)c2)cn1`, the outcome is reported as “inactive”.
With `COc1cc2c(cc1-c1c(C)noc1C)ncc1[nH]c(=O)n([C@H](C)c3ccccn3)c12` the outcome was “inactive”.
With `CC[C@@]1(O)C(=O)OCc2c1cc1n(c2=O)Cc2cc3cc(O)ccc3nc2-1` the outcome was “inactive”.
For `CCOc1ccccc1OCCNC(C)Cc1ccc(OC)c(S(N)(=O)=O)c1` (stereo unspecified), the outcome was “inactive”.
`CCN(CC)CCCCNc1ncc2cc(-c3cc(OC)cc(OC)c3)c(NC(=O)NC(C)(C)C)nc2n1` was tested, and the outcome was “inactive”.
For `Cc1cnc(Nc2ccc(F)cc2Cl)nc1-c1c[nH]c(C(=O)N[C@H](CO)c2cccc(Cl)c2)c1`, the outcome was “inactive”.
With `Cc1cc(Nc2ncnc3ccc(-c4ccc(CNCCS(C)(=O)=O)o4)cc23)ccc1Oc1ccn2ncnc2c1` the outcome was “inactive”.
In the case of `OCc1ccc(-c2ccc(-c3ccc(CO)s3)o2)s1`, the outcome is reported as “inactive”.
In the case of `Cc1c(Cn2c(C)nc3c(C(=O)O)cc(N4CCOCC4)cc32)cccc1C(F)(F)F`, the outcome is reported as “inactive”.
With `COc1ccc(OC)c(-c2nnc3ccc(-c4ccc(OC)c(O[C@@H]5CCOC5)c4)nn23)c1` the outcome was “inactive”.
`CN(C)c1nc(Cc2ccc(NC(=O)c3ccc4ccccc4c3)cc2)nc(Cl)c1CC(=O)O` was tested, and the outcome was “inactive”.
For `Cc1nc2ccc(CN(C)c3ccc(C(=O)N[C@@H](CCC(=O)O)C(=O)O)s3)cc2c(=O)[nH]1`, the outcome was “inactive”.
`CN(C1CCc2c(c3ccccc3n2CC(=O)O)C1)S(=O)(=O)c1ccc(F)cc1` (stereo unspecified) was tested, and the outcome was “inactive”.
With `Clc1ccc2ncc(-c3cccc(NC4CNC4)n3)n2c1` the outcome was “inactive”.
For `COc1cccc(-c2ccc(NC(=O)C3=C(C(=O)O)CCC3)c(F)c2)c1`, the outcome was “inactive”.
`Cc1ccc(NC(=O)C2(c3ccc4c(c3)OC(F)(F)O4)CC2)nc1-c1cccc(C(=O)O)c1` was tested, and the outcome was “inactive”.
For `CCCCCN(CCC12CC3CC(CC(C3)C1)C2)C(=O)NCCCc1ccncc1`, the outcome was “inactive”.
`O=C(CCCCCCNC(=O)c1cnc(N(c2ccccc2)c2ccccc2)nc1)NO` was tested, and the outcome was “inactive”.
`COc1cc(C)c(Sc2cnc(NC(=O)c3ccc(CNC(C)C(C)C)cc3)s2)cc1C(=O)N1CCN(C(C)=O)CC1` (stereo unspecified) was tested, and the outcome was “inactive”.
`Cc1cn2c(-c3cn[nH]c3)cnc2c(Nc2ccc(C(=O)N3CCNCC3)cc2F)n1` was tested, and the outcome was “inactive”.
`COc1ccc2c(OCc3nnc4ccc(-c5ccccc5)nn34)ccnc2c1` was tested, and the outcome was “inactive”.
In the case of `O=C(CCCCCCC(=O)Nc1ccc([C@H]2O[C@@H](CSc3nc(-c4ccccc4)c(-c4ccccc4)o3)C[C@@H](c3ccc(CO)cc3)O2)cc1)NO`, the outcome is reported as “inactive”.
In the case of `O=C(c1cncc(Br)c1)N1CCC(N2CCCC2)CC1`, the outcome is reported as “inactive”.
In the case of `CC(=O)SC[C@@H](C)C(=O)N1CCC[C@H]1C(=O)N[C@@H](Cc1ccccc1)C(=O)O`, the outcome is reported as “inactive”.
`Cc1cc(N2CCOCC2)cc2[nH]c(-c3c(NC[C@@H](O)c4cccc(Cl)c4)cc[nH]c3=O)nc12` was tested, and the outcome was “inactive”.
For `CCN1CCN(Cc2ccc(-c3cc4c(N[C@H](C)c5ccccc5)ncnc4[nH]3)cc2)CC1`, the outcome was “inactive”.
`Cc1cnc(-c2cnc(NCCNc3ccc(C#N)cn3)nc2-c2ccc(Cl)cc2Cl)[nH]1` was tested, and the outcome was “inactive”.
In the case of `C#Cc1cccc(Nc2ncnc3cc(OC)c(OCCCCCCC(=O)NO)cc23)c1`, the outcome is reported as “inactive”.
For `Cc1cc(Nc2nc(N[C@@H](C)c3ccc(F)cc3)c(C#N)cc2F)n[nH]1`, the outcome was “inactive”.
In the case of `Cn1c2ccccc2c2c3c(c4c5ccccc5n(CCC#N)c4c21)CNC3=O`, the outcome is reported as “inactive”.
With `COc1cc2c(Oc3ccc(NC(=O)C4(C(=O)Nc5ccc(F)cc5)CC4)cc3F)ccnc2cc1OCCCN1CCOCC1` the outcome was “inactive”.
`C[C@@]12O[C@@H](C[C@]1(O)CO)n1c3ccccc3c3c4c(c5c6ccccc6n2c5c31)CNC4=O` was tested, and the outcome was “inactive”.
For `Cn1c(=O)n(-c2ccc(C(C)(C)C#N)cc2)c2c3cc(-c4cnc5ccccc5c4)ccc3ncc21`, the outcome was “inactive”.
In the case of `O=C(O)c1ccc2c(c1)nc(Nc1cccc(Cl)c1)c1ccncc12`, the outcome is reported as “inactive”.
